Results filed as inconclusive are left out. A number with no mark means an inactive call. Active and inactive are the calls of the source. Calls come from the whole dose curve; as a rule, active = well fitted activation curve with a large enough effect; inconclusive = small, poorly fitted or top-dose-only effect; inactive = flat fitted curve, though single readings scatter.
Biological target: Relaxin receptor 2 (Homo sapiens) (UniProt Q8WXD0)
Test: qHTS Assay for Agonists of the Relaxin Receptor RXFP1: RXFP2 Hit Validation; note: nearly all actives have a fitted effect of over 65% in size
Details: HEK293 RXFP2 cAMP TR-FRET, 30 min; series mostly up to 115 µM; activation: at the top concentration
How it was run: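 TR-FRET cAMP read-out in lysed HEK293 RXFP2 cells, normalized to buffer (basal) and 29 nM porcine relaxin (100%). Compounds 30 min, 37C, with Ro 20174 present. EC50 via standard Hill equation.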
Potency is the fitted concentration of half-maximal effect.

Sequence of Relaxin receptor 2 (Homo sapiens) (Q8WXD0 whole entry, looked up): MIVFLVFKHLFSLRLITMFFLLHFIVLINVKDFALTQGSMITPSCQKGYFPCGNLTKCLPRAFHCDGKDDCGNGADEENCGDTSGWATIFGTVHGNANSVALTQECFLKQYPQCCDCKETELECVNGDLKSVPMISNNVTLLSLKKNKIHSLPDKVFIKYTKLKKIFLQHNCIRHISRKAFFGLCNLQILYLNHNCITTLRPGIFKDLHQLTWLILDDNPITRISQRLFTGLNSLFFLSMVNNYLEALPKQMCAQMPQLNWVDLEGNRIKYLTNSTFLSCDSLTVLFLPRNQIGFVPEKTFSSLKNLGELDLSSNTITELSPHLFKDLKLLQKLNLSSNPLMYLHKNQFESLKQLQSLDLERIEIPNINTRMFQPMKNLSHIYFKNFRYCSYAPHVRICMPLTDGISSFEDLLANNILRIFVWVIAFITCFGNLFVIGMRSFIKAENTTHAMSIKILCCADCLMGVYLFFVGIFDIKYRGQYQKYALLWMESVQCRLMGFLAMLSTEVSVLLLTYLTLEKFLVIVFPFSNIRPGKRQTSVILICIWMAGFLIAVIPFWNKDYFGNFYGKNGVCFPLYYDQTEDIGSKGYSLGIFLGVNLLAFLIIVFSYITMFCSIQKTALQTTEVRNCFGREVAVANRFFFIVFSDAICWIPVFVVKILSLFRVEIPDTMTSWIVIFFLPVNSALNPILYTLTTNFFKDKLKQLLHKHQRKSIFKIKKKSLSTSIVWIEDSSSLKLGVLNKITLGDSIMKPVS

Row | Structure (SMILES) | activation | Potency
1 | CCn1c(=O)c2cc(C(=O)Nc3cccc(C(C)=O)c3)sc2c2ccccc21 | 13.5% | –
2 | O=C(Nc1ccccc1C(=O)N1CCNCC1)c1ccco1 | -3.31% [at 125 µM] | –
3 | CCN(CC)S(=O)(=O)c1ccc(C(=O)NCCN2C(=O)S/C(=C\c3cccnc3)C2=O)cc1 | – | 13.8 µM (active)
4 | CN(C)c1ccc(C(=S)N2CCN(S(=O)(=O)c3ccccc3)CC2)cc1 | 7.33% | –
5 | c1ccc(-c2nnc(-c3ccccn3)c(-c3ccccn3)n2)nc1 | -2.34% | –
6 | CC1C/C(=N\NC(N)=S)c2cc(Cl)ccc2S1 (configuration not stated) | 17.3% | –
7 | CN(C)c1ccc2nc3c(=O)[nH]c(=O)nc-3n(CC(O)C(O)C(O)CO)c2c1 (configuration not stated) | 15.5% | –
8 | COc1ccc(S(=O)(=O)N2CCOCC2)cc1NC(=O)CSc1nnc2ccccn12 | – | 6.15 µM (active)
9 | CC(=O)C1C(c2ccccc2)c2c(noc2C)CC1(C)O (configuration not stated) | -5.3% | –
10 | CN(CC(=O)Nc1ccccc1Cl)C(=O)COC(=O)Cc1c(F)cccc1Cl | 0.312% [at 44.7 µM] | –
11 | CC1(C)O[C@@H]2[C@H](O1)[C@@H](COS(=O)(=O)O)O[C@H]2n1cnc2c(N)ncnc21 | – | 6.15 µM (active)
12 | COC(=O)c1sc(N2C(=O)C(O)=C(C(=O)c3ccc(C)o3)C2c2ccc(F)cc2)nc1C (configuration not stated) | – | 2.75 µM (active)
13 | Cc1cccc2cc(C#N)c(SCC(=O)NCc3cccs3)nc12 | – | 19.4 µM (active)
14 | O=C(Oc1ccccc1)Oc1ccc2c(c1)oc(=O)c1ccccc12 | – | 19.4 µM (active)
15 | CN(C)c1ccc(NC(=O)C2C3C=CC(C3)C2C(=O)O)cc1 (configuration not stated) | -6.82% | –
16 | CCCCn1c(SCC(=O)N2CCOCC2)nc2c1c(=O)n(C)c(=O)n2C | – | 38.9 µM (active)

Row | Structure (SMILES) | activation | Potency
17 | O=C(Nc1ccccc1C(=O)NCCc1ccc(O)cc1)c1ccco1 | 3.59% [at 125 µM] | –
18 | COc1ccc(CN2C(=O)c3cccnc3C2=O)cc1S(=O)(=O)NC1CCCCC1 | – | 34.6 µM (active)
19 | CCCC(=O)Nc1ncnc2c1ncn2[C@@H]1O[C@@H]2COP(=O)(O)O[C@H]2[C@H]1OC(=O)CCC | – | 1.38 µM (active)
20 | O=C(OCc1nc2ccsc2c(=O)[nH]1)c1cccc(S(=O)(=O)N2CCOCC2)c1 | – | 34.6 µM (active)
21 | COc1ccc(NC(=O)CSc2nc(-c3ccc(C)cc3)cc(C(F)(F)F)c2C#N)cc1 | 27% [at 44.7 µM] | –
22 | CCc1nn(CC(=O)NCCCN2CCOCC2)c(=O)c2cc3sccc3n12 | 22.1% | –
23 | CCc1cc2cc3c(cc2nc1SCC(=O)Nc1nccs1)OCO3 | – | 21.8 µM (active)
24 | O=C(O)c1cc(-c2ccc(Br)s2)nc2ccccc12 | – | 3.46 µM (active)
25 | CCOP1(=O)OCC2OC(n3cnc4c(N)ncnc43)C(O)C2O1 (configuration not stated) | – | 7.76 µM (active)
26 | S=c1nc[nH]c2c1[nH]c1ccccc12 | – | 6.9 µM (active)
27 | N#C/C(=C/c1ccc(OCc2ccccc2)cc1)C(=O)NC1CCCCC1 | 12.7% [at 44.7 µM] | –
28 | CCN(CC)CCCCCC(=O)Nc1ccccc1C(=O)Nc1ccccc1 | -1.53% [at 125 µM] | –
29 | O=C(Nc1cccc(C(F)(F)F)c1)c1ccccc1NC(=O)C1CCCCC1 | – | inactive
30 | CC[n+]1ccc(/C=C/c2ccc(N(C)C)cc2)c2ccccc21 | -21.1% | –
31 | COc1ccc(OC)c(CNC(=O)C2CCN(C(=O)N(C)C)CC2)c1 | -3.03% | –
32 | COc1cc(-c2nnc(SCC(=O)N(C)C3CCS(=O)(=O)C3)o2)cc(OC)c1OC (configuration not stated) | 4.39% [at 44.7 µM] | –
